Experimental data as given in PMC8384837, “Expanding the binding specificity for RNA recognition by a PUF domain”.
Substitutions are numbered along the chain they refer to.

Legend:
Assay in all cases: yeast three-hybrid, YBZ-1, SC-Leu-His + 0.5 mM 3-AT, 4 days
Conditions in all cases: tags: N-Gal4 AD-HA kept; label: inside an RPR1-promoter hybrid RNA with tandem MS2 sites; ssRNA
PUM1 PUF domain R3-LFS = PUM1 PUF domain R3-LFS (Homo sapiens, UniProt Q14671 828-1176, C935L;R936F;Q939S)
Method in brief: (§1)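 The interaction score is the log change in variant frequency from input to selection. Scores were computed in log2 with a pseudocount of 1 for absent variants, using Illumina sequencing of PCR-amplified repeat regions. The input came from four days on SC-Leu and the selection from four days on SC-Leu-His + 0.5 mM 3-AT. The cells were strain YBZ-1 (LexA–MS2 coat fusion, HIS3 reporter) co-expressing Pumilio-1 PUF domain libraries and matching RNA elements from a centromeric plasmid.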

PUM1 PUF domain R3-VWC = PUM1 PUF domain R3-VWC (Homo sapiens, UniProt Q14671 828-1176, C935V;R936W;Q939C)
Method in brief: as §1

PUM1 PUF domain R3-WCS = PUM1 PUF domain R3-WCS (Homo sapiens, UniProt Q14671 828-1176, C935W;R936C;Q939S)
Method in brief: as §1

PUM1 PUF domain R8-LRK = PUM1 PUF domain R8-LRK (Homo sapiens, UniProt Q14671 828-1176, N1122L;Y1123R;Q1126K)
Method in brief: as §1

PUM1 PUF domain R7-GCG = PUM1 PUF domain R7-GCG (Homo sapiens, UniProt Q14671 828-1176, S1079G;N1080C;E1083G)
Sequence of PUM1 PUF domain R7-GCG (Q14671 828-1176 S1079G/N1080C/E1083G): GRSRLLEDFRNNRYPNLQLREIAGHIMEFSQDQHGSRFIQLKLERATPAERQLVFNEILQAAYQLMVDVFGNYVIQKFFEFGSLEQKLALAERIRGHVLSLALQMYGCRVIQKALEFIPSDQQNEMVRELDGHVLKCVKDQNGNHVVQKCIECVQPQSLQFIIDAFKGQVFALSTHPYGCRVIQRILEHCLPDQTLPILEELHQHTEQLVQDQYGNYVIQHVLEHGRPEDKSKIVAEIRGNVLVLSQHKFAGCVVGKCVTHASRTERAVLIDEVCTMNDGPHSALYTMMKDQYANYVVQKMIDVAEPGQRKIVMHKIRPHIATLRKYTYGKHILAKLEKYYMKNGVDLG
Method in brief: as §1

PUM1 PUF domain R7-QSR = PUM1 PUF domain R7-QSR (Homo sapiens, UniProt Q14671 828-1176, S1079Q;N1080S;E1083R)
Method in brief: as §1

PUM1 PUF domain R5-RNI = PUM1 PUF domain R5-RNI (Homo sapiens, UniProt Q14671 828-1176, C1007R;R1008N;Q1011I)
Method in brief: as §1

PUM1 PUF domain R2-EWS = PUM1 PUF domain R2-EWS (Homo sapiens, UniProt Q14671 828-1176, N899E;Y900W;Q903S)
Method in brief: as §1

PUM1 PUF domain R4-VNT = PUM1 PUF domain R4-VNT (Homo sapiens, UniProt Q14671 828-1176, N971V;H972N;Q975T)
Sequence of PUM1 PUF domain R4-VNT (Q14671 828-1176 N971V/H972N/Q975T): as the sequence (Q14671 828-1176 S1079G/N1080C/E1083G) above, with N144V, H145N, Q148T, G252S, C253N, G256E counted along it
Method in brief: as §1

PUM1 PUF domain R4-TPE = PUM1 PUF domain R4-TPE (Homo sapiens, UniProt Q14671 828-1176, N971T;H972P;Q975E)
Method in brief: as §1

PUM1 PUF domain R4-SNV = PUM1 PUF domain R4-SNV (Homo sapiens, UniProt Q14671 828-1176, N971S;H972N;Q975V)
Method in brief: as §1

PUM1 PUF domain R6-MYG = biological target: T1, PUM1 PUF domain R6-MYG (Homo sapiens, UniProt Q14671 828-1176, N1043M;Q1047G)
T1 sequence: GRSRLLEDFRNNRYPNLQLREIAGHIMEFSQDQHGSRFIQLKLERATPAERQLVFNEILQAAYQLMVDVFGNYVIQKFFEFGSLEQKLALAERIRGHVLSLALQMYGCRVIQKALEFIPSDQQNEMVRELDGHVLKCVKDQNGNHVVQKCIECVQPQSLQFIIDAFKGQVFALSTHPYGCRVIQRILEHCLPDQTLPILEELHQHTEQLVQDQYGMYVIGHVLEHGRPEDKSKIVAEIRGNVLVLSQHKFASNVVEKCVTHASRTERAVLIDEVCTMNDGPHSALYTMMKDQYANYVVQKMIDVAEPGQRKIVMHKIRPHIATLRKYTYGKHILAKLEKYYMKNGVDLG
Method in brief: as §1

PUM1 PUF domain R8-KFR = PUM1 PUF domain R8-KFR (Homo sapiens, UniProt Q14671 828-1176, N1122K;Y1123F;Q1126R)
Method in brief: as §1

PUM1 PUF domain R3-ASY = PUM1 PUF domain R3-ASY (Homo sapiens, UniProt Q14671 828-1176, C935A;R936S;Q939Y)
Method in brief: as §1

PUM1 PUF domain R6-RWS = biological target: T2, PUM1 PUF domain R6-RWS (Homo sapiens, UniProt Q14671 828-1176, N1043R;Y1044W;Q1047S)
T2 sequence: T1 sequence with M216R, Y217W, G220S
Method in brief: as §1

PUM1 PUF domain R4-EYQ = PUM1 PUF domain R4-EYQ (Homo sapiens, UniProt Q14671 828-1176, N971E;H972Y)
Method in brief: as §1

PUM1 PUF domain R4-NRC = PUM1 PUF domain R4-NRC (Homo sapiens, UniProt Q14671 828-1176, H972R;Q975C)
Method in brief: as §1

PUM1 PUF domain R1-NWG = PUM1 PUF domain R1-NWG (Homo sapiens, UniProt Q14671 828-1176, S863N;R864W;Q867G)
Method in brief: as §1

PUM1 PUF domain R4-DFI = PUM1 PUF domain R4-DFI (Homo sapiens, UniProt Q14671 828-1176, N971D;H972F;Q975I)
Method in brief: as §1

PUM1 PUF domain R3-ASE = PUM1 PUF domain R3-ASE (Homo sapiens, UniProt Q14671 828-1176, C935A;R936S;Q939E)
Method in brief: as §1

In the case of “GGCUAGAACUAGUGGAUCCCCCGGCGCCCGGCGGCUCGAGCCCGGGUAAGUGUAAUUAGUCUGCAUGCCGCCGGGCGCCAUGCCUGCAGGUCGACUCUAGAAAACAUG”, the binding signal (PUM1 PUF domain R3-LFS) was 4.38 log2 enrichment (interaction score), the binding signal (PUM1 PUF domain R3-VWC) was 3.83 log2 enrichment (interaction score) and the binding signal (PUM1 PUF domain R3-WCS) was 1.01 log2 enrichment (interaction score).

“GGCUAGAACUAGUGGAUCCCCCGGCGCCCGGCGGCUCGAGCCCGGGUAAGCGUAAAUAGUCUGCAUGCCGCCGGGCGCCAUGCCUGCAGGUCGACUCUAGAAAACAUG” was tested, and the binding signal (PUM1 PUF domain R8-LRK) was 2.19 log2 enrichment (interaction score).

For “GGCUAGAACUAGUGGAUCCCCCGGCGCCCGGCGGCUCGAGCCCGGGUAAGUUUAAAUAGUCUGCAUGCCGCCGGGCGCCAUGCCUGCAGGUCGACUCUAGAAAACAUG”, the binding signal (PUM1 PUF domain R7-GCG) was 3.64 log2 enrichment (interaction score) and the binding signal (PUM1 PUF domain R7-QSR) was 3.84 log2 enrichment (interaction score).

With “GGCUAGAACUAGUGGAUCCCCCGGCGCCCGGCGGCUCGAGCCCGGGUAAGUGUCAAUAGUCUGCAUGCCGCCGGGCGCCAUGCCUGCAGGUCGACUCUAGAAAACAUG” the binding signal (PUM1 PUF domain R5-RNI) was 3.78 log2 enrichment (interaction score).

For “GGCUAGAACUAGUGGAUCCCCCGGCGCCCGGCGGCUCGAGCCCGGGUAAGUGUAAAAAGUCUGCAUGCCGCCGGGCGCCAUGCCUGCAGGUCGACUCUAGAAAACAUG”, the binding signal (PUM1 PUF domain R2-EWS) was 6.34 log2 enrichment (interaction score).

“GGCUAGAACUAGUGGAUCCCCCGGCGCCCGGCGGCUCGAGCCCGGGUAAGUGUAUAUAGUCUGCAUGCCGCCGGGCGCCAUGCCUGCAGGUCGACUCUAGAAAACAUG” was tested, and the binding signal (PUM1 PUF domain R4-VNT) was 2.54 log2 enrichment (interaction score), the binding signal (PUM1 PUF domain R4-TPE) was 3.03 log2 enrichment (interaction score) and the binding signal (PUM1 PUF domain R4-SNV) was 3.72 log2 enrichment (interaction score).

In the case of “GGCUAGAACUAGUGGAUCCCCCGGCGCCCGGCGGCUCGAGCCCGGGUAAGUGUAAAGAGUCUGCAUGCCGCCGGGCGCCAUGCCUGCAGGUCGACUCUAGAAAACAUG”, the binding signal (PUM1 PUF domain R2-EWS) was 4.8 log2 enrichment (interaction score).

With “GGCUAGAACUAGUGGAUCCCCCGGCGCCCGGCGGCUCGAGCCCGGGUAAGUGUAAAUAGUCUGCAUGCCGCCGGGCGCCAUGCCUGCAGGUCGACUCUAGAAAACAUG” the binding signal (PUM1 PUF domain R6-MYG) was 4.1 log2 enrichment (interaction score), the binding signal (PUM1 PUF domain R8-KFR) was 6.77 log2 enrichment (interaction score) and the binding signal (PUM1 PUF domain R3-ASY) was 2.58 log2 enrichment (interaction score). The binding signal (PUM1 PUF domain R3-LFS) was 3.98 log2 enrichment (interaction score), the binding signal (PUM1 PUF domain R6-RWS) was 6.05 log2 enrichment (interaction score) and the binding signal (PUM1 PUF domain R8-LRK) was 1.28 log2 enrichment (interaction score). For the same sequence, the binding signal (PUM1 PUF domain R4-EYQ) was 1.61 log2 enrichment (interaction score), the binding signal (PUM1 PUF domain R4-SNV) was 1.05 log2 enrichment (interaction score) and the binding signal (PUM1 PUF domain R4-NRC) was 3.78 log2 enrichment (interaction score).

In the case of “GGCUAGAACUAGUGGAUCCCCCGGCGCCCGGCGGCUCGAGCCCGGGUAAGUGUAAAUUGUCUGCAUGCCGCCGGGCGCCAUGCCUGCAGGUCGACUCUAGAAAACAUG”, the binding signal (PUM1 PUF domain R1-NWG) was 5.42 log2 enrichment (interaction score).

“GGCUAGAACUAGUGGAUCCCCCGGCGCCCGGCGGCUCGAGCCCGGGUAAGUGUACAUAGUCUGCAUGCCGCCGGGCGCCAUGCCUGCAGGUCGACUCUAGAAAACAUG” was tested, and the binding signal (PUM1 PUF domain R4-VNT) was 0.69 log2 enrichment (interaction score), the binding signal (PUM1 PUF domain R4-DFI) was 3.24 log2 enrichment (interaction score) and the binding signal (PUM1 PUF domain R4-EYQ) was 3.27 log2 enrichment (interaction score). For the same sequence, the binding signal (PUM1 PUF domain R4-SNV) was 3.34 log2 enrichment (interaction score).

“GGCUAGAACUAGUGGAUCCCCCGGCGCCCGGCGGCUCGAGCCCGGGUAAGUGUAAGUAGUCUGCAUGCCGCCGGGCGCCAUGCCUGCAGGUCGACUCUAGAAAACAUG” was tested, and the binding signal (PUM1 PUF domain R3-LFS) was 6.56 log2 enrichment (interaction score), the binding signal (PUM1 PUF domain R3-ASE) was 4.6 log2 enrichment (interaction score) and the binding signal (PUM1 PUF domain R3-WCS) was 2.96 log2 enrichment (interaction score).
